Experimental data: PubChem BioAssay AID602123 (The Scripps Research Institute Molecular Screening Center, 2011)
Where “and” joins values, the source holds several entries; their conditions need not be identical. Identical values can stand only once. Hit rate of the full screen: of about 360,000 compounds, about 1,500 (0.42%) were called active. What follows is part of a selection rich in actives, with near analogues and random picks from the rest. Values without a mark were called inactive. No stated cut-off is given here; in the data, active means inhibition above about 13% (passing the limit was not always enough); inactive means the rest.

biological target: Lon protease (Escherichia coli (strain K12)) (UniProt P0A9M0); test: E. coli eLon protease inhibition – biochemical, fluorescence polarization, primary screen (AID 602123);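 further: 0% = enzyme with probe and DMSO and 100% = no enzyme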; settings: purified E. coli Lon protease, at 7.94 µM, active compounds read high
Sequence (P0A9M0 whole entry, looked up): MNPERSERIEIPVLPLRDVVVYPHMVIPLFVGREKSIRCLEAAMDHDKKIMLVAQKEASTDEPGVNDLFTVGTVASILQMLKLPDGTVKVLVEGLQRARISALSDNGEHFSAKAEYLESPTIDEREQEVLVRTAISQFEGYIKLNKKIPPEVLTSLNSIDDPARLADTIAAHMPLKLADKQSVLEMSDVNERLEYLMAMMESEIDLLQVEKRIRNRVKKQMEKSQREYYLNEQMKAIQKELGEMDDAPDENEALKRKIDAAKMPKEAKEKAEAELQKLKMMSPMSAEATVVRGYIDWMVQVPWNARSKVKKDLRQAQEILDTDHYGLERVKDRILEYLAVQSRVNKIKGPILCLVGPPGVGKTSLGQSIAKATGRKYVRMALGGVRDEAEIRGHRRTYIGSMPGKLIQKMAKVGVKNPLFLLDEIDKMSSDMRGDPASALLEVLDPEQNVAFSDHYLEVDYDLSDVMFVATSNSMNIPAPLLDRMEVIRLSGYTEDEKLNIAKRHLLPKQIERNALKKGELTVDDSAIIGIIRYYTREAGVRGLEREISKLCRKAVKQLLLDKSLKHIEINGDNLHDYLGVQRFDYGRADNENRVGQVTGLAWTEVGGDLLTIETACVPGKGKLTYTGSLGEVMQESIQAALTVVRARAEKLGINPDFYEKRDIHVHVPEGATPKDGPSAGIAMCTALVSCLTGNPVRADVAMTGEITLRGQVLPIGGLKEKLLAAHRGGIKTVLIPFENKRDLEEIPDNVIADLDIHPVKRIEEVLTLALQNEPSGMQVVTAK

| SMILES | inhibition |
| --- | --- |
| N#Cc1cc([N+](=O)[O-])ccc1NCC1CCCO1 (stereo unspecified) | 7.82% |
| O=C(C1CC(=O)N(c2ccc(Br)cc2)C1)N1CCCC1 (stereo unspecified) | -8.68% |
| CCc1cc2c(=O)c(-c3nc4ccccc4n3C)c(CCCC(=O)O)oc2cc1OC(=O)C(C)(C)C | -5.21% |
| COc1ccc(CCNC(=O)Cn2c(=O)n(CC3CCCO3)c(=O)c3ccccc32)cc1OC (stereo unspecified) | -3.69% |
| CC(C)n1c(O)c(N=Nc2ccccn2)c2ccccc21 | -4.1% |
| Cc1c(/C=N/N2C(=O)C3C4C=CC(C4)C3C2=O)c2ccccc2n1C (stereo unspecified) | 0.26% |
| CCCn1c(SCC(=O)c2ccc3c(c2)OCCO3)nnc1C(C)C | 3.55% |
| O=C(Nc1ccc(Br)cc1F)C1CC(=O)N(C2CCCCC2)C1 (stereo unspecified) | -9.6% |
| COc1ccc(CC(=O)Nc2ccc(-c3nnc(-c4ccccc4)o3)cc2)cc1 | 27.1% (active) |
| N#Cc1c(N)nc2c3c(sc(=N)c2c1N)NC(=O)CC3c1ccccc1Cl (stereo unspecified) | -13.5% |
| CCC(C)(C)NC(=O)C(c1cccn1C)N(Cc1ccc(C)cc1)C(=O)Cn1nnc2ccccc21 (stereo unspecified) | 0.29% |
| COc1ccc(-c2nc(CS(=O)CC(=O)NCc3ccccn3)c(C)o2)cc1 (stereo unspecified) | 21.2% (active) |
| Cn1cc(CCC(=O)N2CCCC(C(=O)c3ccc(C(C)(C)C)cc3)C2)cn1 (stereo unspecified) | -1.82% |
| CCn1cc(/C=C(\NC(=O)c2ccc(C)cc2)C(=O)NCCN2CCOCC2)c2ccccc21 | -56.3% |
| COc1ccc(S(=O)(=O)N2CCOCC2)cc1NC(=O)COc1ccccc1 | -17.8% |
| COCCOC(=O)c1sc(=S)n(CCOC)c1N | 18.6% (active) |
| Cc1ccc(C(=O)O)c(NC=O)c1OCc1ccccc1 | -0.93% |
| CC(C)CCN(C(=O)c1csnn1)C(C(=O)NC1CCCC1)c1ccccc1 (stereo unspecified) | 5.69% |
| CN(C)c1ccc(C2N(C)C(=O)c3ccccc3N2C)cc1 (stereo unspecified) | -1.4% |
| CCOc1cc(S(=O)(=O)NC2CC(C)(C)NC(C)(C)C2)ccc1F | -9.09% |
| CNS(=O)(=O)c1ccc2c(c1)[nH]c(=S)n2C | 62.6% (active) |
| N#Cc1ccccc1Sc1ccccc1C(=O)OCC(=O)NC1CCCCC1 | -2.35% |
| NC(=O)C1CCCN(CC(=O)N2CCN(c3ccccc3)CC2)C1 (stereo unspecified) | -1.63% |

| SMILES | inhibition |
| --- | --- |
| CCCC(O)(CCC)C(=O)NN(C(=O)CCl)c1cccc(C)c1 | 12.8% (active) |
| Cc1cc(-c2nnc(CCC(=O)NC(c3ccccc3)c3ccccc3)o2)no1 | 5.3% |
| O=C(COC(=O)c1cccc(Br)c1)Nc1cccc2c1C(=O)c1ccccc1C2=O | -3.73% |
| CCCCCc1ccc(-c2ccc(C(=O)O)cc2)nc1 | -2.2% |
| CC(C)(O)C1=C[N+](=O)CC=C1 | -1.32% |
| Nc1ccccc1/C=N\N=C/c1ccccc1N | 25.9% (active) |
| COc1ccc(-c2onc3ccc(C(C)=O)cc23)cc1 | 97% (active) |
| Cc1ccc2nc3c(cc(C(=O)NCCc4ccccc4)c(=N)n3CC3CCCO3)c(=O)n2c1 (stereo unspecified) | 18.8% (active) |
| COc1ccc(-c2nc(CS(=O)CC(=O)NCc3cccnc3)c(C)o2)cc1OC (stereo unspecified) | -14.5% |
| O=C1C(Sc2cccc(F)c2)=C[C@@]2(O)CC[C@@H](O)[C@]1(Sc1cccc(F)c1)[C@H]2O | -1.25% |
| COC(=O)C[n+]1cccc2ccccc21 | 99.9% (active) |
| O=C(COc1ccc(/C=N/NS(=O)(=O)c2ccccc2)cc1)NCCc1ccccc1 | -5.95% |
| CCCCCCCCOC1OC(CO)C(O)C(O)C1NC(C)=O (stereo unspecified) | 5.86% |
| Cc1cc(Br)ccc1NC(=O)CCCOc1cc(=O)n(C)c2ccccc12 | -8.57% |
| CCN(CCCCOC(=O)c1ccc(OC)c(OC)c1)C(C)Cc1ccc(OC)cc1 (stereo unspecified) | -2.66% |
| COc1ccc(N(CC(=O)NC2CCCC2)C(=O)CS(=O)CC(=O)Nc2ccc3c(c2)OCO3)cc1 (stereo unspecified) | 0.46% |
| COc1ncnc2c1N=C1CC(C)(C)CC(N)=C1S2 | 65.4% (active) |
| CCOCCc1nn2c(=O)cc(CSCC(=O)Nc3cccc(C)c3C)nc2s1 | 4.06% |
| O=C(CSc1n[nH]c(-c2cccs2)n1)N1CCCCC1 | 0.33% |
| Cc1ccn2cc(-c3nonc3C)cc2c1 | 25.1% (active) |
| O=C(COC(=O)CNC(=O)C1CCCCC1)Nc1cccc(F)c1 | -17.9% |
| COc1cccc(NC(=O)C2CCCN(c3ncnc4c3nc3n4CCCCC3)C2)c1 (stereo unspecified) | -9.74% |
| C[C@H](CO)N1C[C@H](C)[C@@H](CN(C)C(=O)c2cccc(F)c2)Oc2cc(-c3cncnc3)ccc2S1(=O)=O | -3.93% |

| SMILES | inhibition |
| --- | --- |
| COc1ccc(S(=O)(=O)N2CCOCC2)cc1NC(=O)CSc1cc(C)ccc1C | -9.45% |
| CCC(=O)c1ccc(OCC(=O)N(CC)CC2COc3ccccc3O2)cc1 (stereo unspecified) | 5.37% |
| C[C@]12C=CC(=O)C=C1CC[C@@H]1[C@@H]2C(=O)C[C@@]2(C)[C@H]1CC[C@]2(O)C(=O)CO | -2.3% and 1.49% |
| COC(=O)CSc1ccc2nnc(CCNS(=O)(=O)c3ccc(C)cc3)n2n1 | -1.61% |
| Cc1cc(Br)cn2c(Cc3ccsc3)c(-c3ccc(C#N)cc3)nc12 | 50.3% (active) |
| COC(=O)Nc1ccc(S(=O)(=O)N2CCN(CCN3C(=O)C4C5C=CC(C5)C4C3=O)CC2)cc1 (stereo unspecified) | -1.58% |
| CC1(C)OC(=O)C(=CSc2ccc(C(C)(C)C)cc2)C(=O)O1 | -7.26% |
| Cc1ccc(C(=O)OCC(=O)NCc2cc(C)c(O)c(C)c2)cc1S(=O)(=O)N1CCCCC1 | -7.17% |
| O=C(CN1CCCSc2ccccc21)N1CCN(S(=O)(=O)c2ccccc2)CC1 | 4.26% |
| O=C(CCCn1c(=O)oc2ccccc21)Nc1cccnc1 | 0.74% |
| COc1ccc(CC(=O)N2N=C(C)CC2(O)C(F)(F)F)cc1 (stereo unspecified) | -7.36% |
| COc1ccc(OC)c(NC(=O)N[C@H](Cc2ccccc2)C(=O)NN)c1 | -10.1% |
| O=C(COC(=O)c1c2c(nc3ccccc13)CCCC2)c1ccc(Br)s1 | -4.86% |
| Cc1ccc(N=C2SCCCN2C(=O)c2cccc(N3C(=O)CCC3=O)c2)cc1Cl | 1.67% |
| Cc1cc(C)n(Cc2cnc(N3CCOCC3)s2)n1 | -9.37% |
| Cc1cc(OCC(=O)N(C)c2c(N)n(Cc3ccccc3)c(=O)[nH]c2=O)c(C(C)C)cc1Cl | -1.64% |
| CC(C)c1nc2sc3c(c2c(=O)n1N)CC(C)(C)OC3 | -4.29% |
| Cc1ccc2nc(N3C(=O)C(O)=C(C(=O)c4ccco4)C3c3cccc(O)c3)sc2c1 (stereo unspecified) | -1.95% |
| COc1ccc(C2C(C#N)=C(N)Oc3cc(N)ccc32)cc1OC (stereo unspecified) | -24.5% |
| O=C(COC(=O)CCc1c[nH]c(=O)[nH]1)Nc1ccccc1Cl | 25.7% (active) |
| CCCN(CCC)C(=O)C1c2ccccc2Oc2ccccc21 | 151% (active) |
| Cc1ccn(C(CC(=O)c2ccc(Br)cc2)C(=O)O)n1 (stereo unspecified) | 5.2% |
| O=C(Nc1cccc2ccccc12)c1[nH]c(-c2ccccc2)c2c1C(=O)N(C1CC1)C2=O | -8.53% |

| SMILES | inhibition |
| --- | --- |
| CC1C(c2ccccc2)=[N+]([O-])C2(CCCC2)N1O (stereo unspecified) | -2.56% |
| CCOc1ccc(CCN2C(=S)N([C@@H](CC(C)C)CN3CCC[C@@H]3CN3C(=S)NC[C@@H]3Cc3ccc(O)cc3)C[C@@H]2Cc2ccc(O)cc2)cc1 | 1.84% |
| O=C(O)Cc1ccc(NC(=O)C2CCCCC2C(=O)O)cc1 (stereo unspecified) | -2.29% |
| CCn1c(CNC(=O)c2cc(OC)c(OC)c(OC)c2)cc2cc(C)ccc21 | -10.1% |
| CCOC(=O)[C@]12CCCC=C1N(Cc1ccc3c(c1)OCO3)C(=O)[C@H](CC(=O)NCc1cccs1)C2 | 5.92% |
| CSc1ncccc1C(=O)NCC(c1ccco1)N1CCCCC1 (stereo unspecified) | 2.84% |
| COC(=O)c1ccc2nc(-c3ccc(F)cc3)c(Cc3ccc(C)cc3)n2c1 | -5.56% |
| COc1ccc(Cl)cc1-n1c(C)cc(C(=O)OCC(=O)N2CC(=O)Nc3ccccc32)c1C | 7.08% |
| O=C(C1=C(O)C(=O)N(Cc2ccccc2)C1c1cccnc1)c1ccco1 (stereo unspecified) | -4.41% |
| O=S(=O)(NCc1ccccn1)c1ccc(Br)s1 | -5.95% |
| COC(=O)C1=C(C(=O)c2ccc(C)cc2)C(c2ccccc2)n2nnnc2N1 (stereo unspecified) | -7.42% |
| Cc1cccc(NC(=O)COC(=O)CCc2ccccc2)c1C | -6.48% |
| O=C1NC[C@@H](CCCCN2CCN(CCc3ccc(O)cc3)C(=O)C2=O)N(CC2CCCCC2)C1=O | -2.96% |
| Cc1cccn2c(CNCC(C)Oc3cccnc3)c(C(=O)N3CCOCC3)nc12 (stereo unspecified) | -6.22% |
| Brc1ccc(C2=CC(c3ccco3)n3ncnc3N2)cc1 (stereo unspecified) | 189% (active) |
| Cc1cc(NC(=O)C(C)N2C(=O)c3ccccc3S2(=O)=O)no1 (stereo unspecified) | -0.19% |
| Cc1ccccc1Nc1nc(N)nc(CSc2nnc3ccccn23)n1 | 7.49% |
| CCN(CC(=O)NCc1ccc(Cl)cc1)C(=O)CSc1ccccc1 | -3.84% |
| Oc1ccc(N2CCN(C(=S)NCc3ccccc3)CC2)cc1 | 4.95% |
| c1ccc(CSc2nnc(-c3ccco3)c(-c3ccco3)n2)cc1 | 86.1% (active) |
| COc1c(C(C)C)oc2cc3oc(=O)ccc3cc12 | 0.79% |
| NC(=O)c1ccc(NC(=O)COC(=O)c2c3c(nc4ccccc24)/C(=C\c2ccc4c(c2)OCO4)CCC3)cc1 | 183% (active) |
